This is an account of results in PubChem BioAssay AID1845224 (National Center for Advancing Translational Sciences (NCATS), 2023).

This test concerns NanoLuc luciferase (engineered Oplophorus gracilirostris luciferase). Put plainly: Confirmatory Nanoluciferase (NLuc) qHTS assay for identification of artifact compounds. An excerpt:
PI: Alexander Tropsha Ph.D. UNC Eshelman School of Pharmacy University of North Carolina, Chapel Hill, North Carolina Hits from high-throughput screening (HTS) of chemical libraries are often false positives due to their interference with the assay detection technology. In response to this problem, we generated the largest publicly available library of chemical liabilities and developed a free webtool to predict HTS artifacts, both of which are described herein. More specifically, we generated, curated, and integrated HTS datasets for thiol reactivity, redox activity, and luciferase (firefly and nano) activity. Using these curated datasets, we developed and validated several Quantitative Structure-Interference Relationship (QSIR) models to predict nuisance behavior. […] These models were employed for virtual profiling of the National Center for Advancing Translational Science's (NCATS) in-house library, and 256 compounds for each assay were selected for the experimental validation of nuisance behavior. The BA for these external predictions ranged from 58 to 78% for compounds within the applicability domains of the models. […] The models developed in this study, along with aggregation models previously developed by our group (SCAM Detective) were implemented in "Liability Predictor," an online tool which may be used as part of chemical library design or for triaging HTS hits. Both the models and the curated datasets are publicly available at https://liability.mml.unc.edu/.
PROTOCOL TABLE SEQUENCE No. (e.g., 1, 2, 3, etc.); PARAMETER (e.g., Cells, Incubation, Reagent, etc.); VALUE; DESCRIPTION. 1; Reagent; 2 uL; Nanoluciferase media. 2; Compounds and control; 16 nL; Kalypsis pin tool (Wako USA) equipped with a 1536-well pin head. 3; Incubation; 15 min. 4; Reagent; 2 uL; Luciferase enzyme. 5; Incubation; 5 min. 6; Detection; Luminescence, ViewLux microplate reader. NOTES (numbers refer to Sequence numbers above) 1. Medium was collected from the culture flasks of NLuc-expressing S16 cells (80% confluent) prior to cell plating, filtered through a 0.22um filter, and frozen at -20C prior to use. Media was diluted (1:55) and 2 uL was dispensed into all wells of a 1536-well assay plate (solid-bottom white plate; Greiner Bio One, Monroe, NC). 2. A Wako Pin-tool (Wako Automation, Richmond, VA) was used to transfer 16 nL of compounds (consisting of 7-plates in qHTS format, final concentration range 18.3 nM to 114 uM) or control Cilnidipine (final concentration range 623 nM to 80 uM). 3. 15 min. incubation at room temperature protected from light. 4. 2 uL of NLuc substrate (1:100 in Nano-Glo luciferase buffer; Nano-Glo luminescence assay, Promega, Madison, WI) was dispensed for a final assay volume of 4 uL. 5. Plates were centrifuged (121xg, 15 seconds) and incubated for 5 minutes. 6. Samples were read for luminescence on a ViewLux CCD imager (PerkinElmer). Data were normalized to no-enzyme (0% activity) and no-inhibitor (DMSO; 100%) controls and the resulting percent inhibition data were fitted to a 4-parameter Hill equation using NCATS in-house software.
Background: qHTS replaces the single test concentration by a dilution series.

Inconclusive results are not listed. Entries that show only a call come without a potency. Activity calls are given as the source filed them. Calls come from the whole dose curve; as a rule, active = well fitted curve in the direction sought with a large enough effect; inconclusive = small, poorly fitted or top-dose-only effect, or another doubt; inactive = no such curve, though single readings can be large or run the other way.
Potency is the fitted concentration of half-maximal effect.

Turning to `CC(C)(O)[C@@H]1[C@H]2OC(=O)[C@@H]1[C@]1(O)C[C@H]3O[C@]34C(=O)O[C@H]2[C@]14C`, the Potency entry was “inactive”.

In the case of `CC(=O)O[C@H]1[C@H]2[C@@H](OC(=O)Cc3ccccc3)[C@@H](C)C[C@]2(OC(C)=O)C(=O)/C(C)=C/[C@@H]2[C@H](CC[C@@]13CO3)C2(C)C`, the Potency entry was “inactive”.

Consider `C[C@H]1CC[C@@H]2[C@@H](C)[C@H]3C(CC4C5CC=C6CC(O[C@@H]7O[C@H](CO)C(O[C@@H]8O[C@@H](C)[C@H](O)[C@@H](O)[C@H]8O)[C@H](O)[C@H]7O[C@@H]7O[C@@H](C)[C@H](O)[C@@H](O)[C@H]7O)CC[C@]6(C)C5CC[C@@]43C)N2C1` (some centres undefined), for which the Potency result was “inactive”.

Consider `CC(=O)O[C@H]1C2[C@@H](OC(=O)Cc3ccccc3)[C@@H](C)C[C@]2(OC(C)=O)C(=O)/C(C)=C/[C@@H]2[C@H](CC[C@@]13CO3)C2(C)C` (some centres undefined), for which the Potency entry was “inactive”.

As for `CC1=C[C@H]2[C@]3(O)C(C=C(CO)C[C@]2(O)C1=O)[C@@H]1C(C)(C)[C@]1(O)[C@H](O)[C@H]3C` (some centres undefined), the Potency result is “inactive”.

In the case of `COc1cc(=O)n2c(c1C(=O)N(C)Cc1nonc1C)CCN(C(=O)C1C(C)(C)C1(C)C)CC2`, the Potency entry is “inactive”.

Consider `C[C@@H]1C[C@@H]2[C@H]([C@H]3C=C(COC(=O)c4ccccc4)[C@@H](O)[C@]4(O)[C@@H](O)C(OC(=O)c5ccccc5)=C[C@@]14C3=O)C2(C)C`, for which the Potency entry was “inactive”.

Turning to `COc1cccc2c1C(=O)c1c(O)c3c(c(O)c1C2=O)CC(O)(C(C)=O)CC3OC1CC(NCc2ccc(CNC3CC(OC4CC(O)(C(C)=O)Cc5c(O)c6c(c(O)c54)C(=O)c4c(OC)cccc4C6=O)OC(C)C3O)cc2)C(O)C(C)O1` (centres undefined), the Potency was 15.4 µM (active).

Turning to `O=P1(N(CCCl)CCCl)NC(OO)CCO1` (centres undefined), the Potency result is “inactive”.
